About 83,000 compounds went through this panel and 20% of them were active in at least one assay; those are over-represented in the sample as a whole.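 In brief: 96-well plates, 48 h treatment, single concentration, percent growth endpoint.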 Active and inactive are the calls of the source. Rule for the calls: active = growth percent below 10; inactive = the rest.

This assay relates to SK-MEL-5 melanoma. Put plainly: NCI-60 one-dose screen, 48 h (100 = growth as untreated, 0 = no growth, -100 = all killed). Conditions: 10 µM.
Turning to `C=C(C(=O)c1ccccc1)C(NC(C)(C)C)c1ccccc1` (stereo not drawn), the growth is -25.6% (active). Consider `O=c1c2ccccc2nc(SCCN2CCCCC2)n1CCc1ccccc1`, for which the growth was 76.7% (inactive). For `N=c1c2c(-c3ccccc3)c(-c3ccccc3)n(Cc3ccccc3)c2ncn1CCCO`, the growth was -4.56% (active). With `COc1cc(/C=C2\Oc3cc(OCC(=O)c4ccccc4)ccc3C2=O)cc(OC)c1OC`, the growth is 98.7% (inactive). On to `Cc1ccc(NC(=O)CSc2nc3ccccc3c(=O)n2CCc2ccccc2)c(C(=O)O)c1`, for which the growth is 105% (inactive). On to `O=C(Nc1nc2ccc(F)cc2s1)c1cc(-c2ccc(F)cc2)n2nc(-c3ccccc3)cc2n1`, for which the growth is 68.3% (inactive). As for `CN1CCCNc2c(c(=O)c2=O)NCCCN(C)CCCNc2c(c(=O)c2=O)NCCCN(C)CCCNc2c(c(=O)c2=O)NCCCN(C)CCCNc2c(c(=O)c2=O)NCCCN(C)CCCNc2c(c(=O)c2=O)NCCCN(C)CCCNc2c(c(=O)c2=O)NCCCN(C)CCCNc2c(c(=O)c2=O)NCCC1`, the growth was 39.6% (inactive). On to `CCN1CCC2(CC1)OC(c1ccccc1)C(c1ccccc1)O2` (stereo not drawn), for which the growth was 105% (inactive). Take `O=C(O)c1ccc(Cl)cc1Nc1ccc(F)cc1`: the growth was 102% (inactive). For `CCCCCC(=O)c1ccc(OCCCN2CCN(C(=O)OCC)CC2)cc1`, the growth is 63.7% (inactive). Take `COc1ccc(NC(=O)CSc2nc3ccccc3c(=O)n2CCc2ccccc2)cc1`: the growth was 86.6% (inactive).

As to `COc1ccc(-c2nnc(-c3c(-c4ccccc4)nc4ncccn34)o2)cc1OC`, the growth is 95.4% (inactive). Under `COc1ccc2nc3cc(Cl)ccc3c(NCCNCC(C)O)c2c1` (stereo not drawn) stands 81% (inactive).

(Values after PubChem BioAssay (NCI).)
